Paper PMC7819943, “Rice protein-binding microarrays: a tool to detect cis-acting elements near promoter regions in rice”
Whole data set: some 39,000 sequences, median “fluorescence intensity (a.u.)” near 4,300, cut for the highest 2% near 39,000. For the sample, the highest values were picked, then their nearest neighbours and some sequences at random.

molecular target: T1, OsSMF1 (Oryza sativa, UniProt Q6ZLB0 1-436); test: protein-binding microarray (RPBM); PBS, 2% BSA, 51.3 ng/ul salmon testes DNA, 50 uM zinc acetate, 200 nM TF, 25 C, 1 h; high values mean tight binding; conditions: protein: recombinant; tags: N-terminal polyhistidine and DsRed monomer fusion (pET32a); chain copies: 2; label: CyDye5-dUTP incorporated in the synthesized complementary strand; 3' TTTTT single-stranded linker to array surface; dsDNA, one strand shown
T1 sequence: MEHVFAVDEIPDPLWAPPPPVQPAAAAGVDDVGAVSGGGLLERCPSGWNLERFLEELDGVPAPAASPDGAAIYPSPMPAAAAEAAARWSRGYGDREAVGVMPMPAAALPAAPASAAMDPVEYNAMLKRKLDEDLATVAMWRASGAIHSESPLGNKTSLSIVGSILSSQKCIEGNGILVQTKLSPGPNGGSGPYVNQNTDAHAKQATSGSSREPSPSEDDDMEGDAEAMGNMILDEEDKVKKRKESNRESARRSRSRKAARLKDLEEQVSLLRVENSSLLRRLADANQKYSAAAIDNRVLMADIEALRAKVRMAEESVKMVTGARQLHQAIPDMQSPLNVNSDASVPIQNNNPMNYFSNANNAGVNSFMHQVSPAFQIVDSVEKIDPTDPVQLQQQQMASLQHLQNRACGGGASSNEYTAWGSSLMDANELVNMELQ
How it was run: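 Using Ni–NTA, transcription factors fused N-terminally to polyhistidine and DsRed were purified after expression in E. coli BL21-CodonPlus. These were incubated at 200 nM with a blocked, double-stranded custom Agilent array for 1 h at 25 °C in a buffer containing 50 µM zinc acetate, and the array was washed. The binding signal is per-feature fluorescence intensity (arbitrary units) on an Axon 4000B scanner.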

Sequence	binding signal
AGATGGGCTTGAGAATGTGATGTCTCGTTTAATTGGGCCCCGGAGTCACCTAGTGCAG	3310 fluorescence intensity (a.u.)
GAATCTACTGGGCATTTCGTCAAACAGCTCATCTGCGCCCCGGAGTCACCTAGTGCAG	3590 fluorescence intensity (a.u.)
ATACCTGATCCTACTTGTCATACACATATTTATCTTATAGCGGAGTCACCTAGTGCAG	3620 fluorescence intensity (a.u.)
ATATGTGCTGGCCGCTGAGGTATACAGTATATGGGCCAACCGGAGTCACCTAGTGCAG	3580 fluorescence intensity (a.u.)
TTGCCACGTAATCGCTACGTCAATGCCACGTGGGACGGAGCGGAGTCACCTAGTGCAG	43800 fluorescence intensity (a.u.)
AAATAGAAAGCCCAAACGGATATTTCTTCCTGAGAGCCACCGGAGTCACCTAGTGCAG	35600 fluorescence intensity (a.u.)
GCTGGTTTGATTAGATCTTCATCCCACGTGGCATTGACGTCGGAGTCACCTAGTGCAG	25100 fluorescence intensity (a.u.)
GATTACATGTAGACTATTTATCTACGTGGACAAAATCTCTCGGAGTCACCTAGTGCAG	13100 fluorescence intensity (a.u.)
TGCCAAATGTTGAAACACTTACAGTAGCATCTAATGAAGTCGGAGTCACCTAGTGCAG	16000 fluorescence intensity (a.u.)
GAGAATTTGCTACTAATTGACTTACCAATTTGGAATTTACCGGAGTCACCTAGTGCAG	46100 fluorescence intensity (a.u.)
TCTTGATGATGTGGAGTTTATGGAAACTATGTCTAGTGTTCGGAGTCACCTAGTGCAG	7560 fluorescence intensity (a.u.)
CTGCCGGTGGACGGCGGCGGAGAGCTGACTAGCCGAGCCGCGGAGTCACCTAGTGCAG	3520 fluorescence intensity (a.u.)
ATGTTTAATCAACCTCTAAATCAATAAGATTAGTCATGTACGGAGTCACCTAGTGCAG	3950 fluorescence intensity (a.u.)
CCCGAAGCGGATTCGCGCACGGAAACCCACAGTCGATTCTCGGAGTCACCTAGTGCAG	3590 fluorescence intensity (a.u.)
AAATACGGAGAGAAGAAGGCTCACTAAGCGCGCTTACTATCGGAGTCACCTAGTGCAG	42500 fluorescence intensity (a.u.)
CTTGTTTGATCAAACCGATGCGACGCAGAGAGAGAGAGGTCGGAGTCACCTAGTGCAG	39400 fluorescence intensity (a.u.)
GTGTCTGCCTCCGCGTCCGCTTCGTCACGGCGGTGTCGGTCGGAGTCACCTAGTGCAG	5900 fluorescence intensity (a.u.)
CTCATGTTGTTTGACGGTTTGACTCTCCTAGTTTATCATCCGGAGTCACCTAGTGCAG	3370 fluorescence intensity (a.u.)
TTGTTGAACTATAGGGTAGATGTGATATGTAAGAATTGCCCGGAGTCACCTAGTGCAG	3280 fluorescence intensity (a.u.)
TTTTCTATCACATCGTTTTAATTTCAATCAAACTTCCAATCGGAGTCACCTAGTGCAG	45300 fluorescence intensity (a.u.)
CCTCCGCCTTGTCCGCGTCCACGTCCACGGCCGCCGCCACCGGAGTCACCTAGTGCAG	6310 fluorescence intensity (a.u.)

Sequence	binding signal
TTAAGGACGATTTTGTAATTCAGCTGACAAGACGAGGGATCGGAGTCACCTAGTGCAG	4300 fluorescence intensity (a.u.)
AGTATTTTAAATCATATACAAGTACGTCACATCATCACTCCGGAGTCACCTAGTGCAG	3720 fluorescence intensity (a.u.)
ACAAATAAATCCTTAAATACACTAACTATCGAATGCACGCCGGAGTCACCTAGTGCAG	41300 fluorescence intensity (a.u.)
CTGCTCCTAGTCACACTTGACAGTTCAGCTTCAGCTCCTCCGGAGTCACCTAGTGCAG	6360 fluorescence intensity (a.u.)
TTACCCTTAGTCATTTGACCCTATTACATGTGGGACCCACCGGAGTCACCTAGTGCAG	3900 fluorescence intensity (a.u.)
GCTTCGTGGGCCTCTCACTTGAGTCACTGGCACTCCATTCCGGAGTCACCTAGTGCAG	3570 fluorescence intensity (a.u.)
CCTAAATAAGCTAGCAAAATAGCCAATGCCAGCCAATATTCGGAGTCACCTAGTGCAG	28300 fluorescence intensity (a.u.)
CGCCGCCTGCCCCTGCGCCTGCAGCCTCTGCGCCTCCTGCCGGAGTCACCTAGTGCAG	3560 fluorescence intensity (a.u.)
GCCGATTGCAATTTCGTCATCACTGCGGTTAGGATTACACCGGAGTCACCTAGTGCAG	4340 fluorescence intensity (a.u.)
GCCGATCCCCGAGGAGGGCGGCGACGTGGAAGGGGAGGGCCGGAGTCACCTAGTGCAG	4090 fluorescence intensity (a.u.)
GCCCTGTTCCCTGCAGAGAATCATTATATACTCCCTCCAACGGAGTCACCTAGTGCAG	48100 fluorescence intensity (a.u.)
TCGTGGGAATGGCTGAGGATTAGGGCGCCACGTCATCGTTCGGAGTCACCTAGTGCAG	45600 fluorescence intensity (a.u.)
TCCAGTTTCGCGTAGCTGCGTGACAGTTCAATTGAACTCTCGGAGTCACCTAGTGCAG	3200 fluorescence intensity (a.u.)
CATTTCCAAATTACATGTATGAATCCAACCAAAACTTTTCCGGAGTCACCTAGTGCAG	17200 fluorescence intensity (a.u.)
GAAACCCGGCCACATCACTCCTTCCCTATGCTCCAGTGAGCGGAGTCACCTAGTGCAG	8040 fluorescence intensity (a.u.)
TCAATCTGGCGGGGTTTATTTGTGACCCTCGATCGGTCAACGGAGTCACCTAGTGCAG	4060 fluorescence intensity (a.u.)
GGAGCGCGGACTCGCCGGCCAGCCGCGTCACGCGCTGGCGCGGAGTCACCTAGTGCAG	6650 fluorescence intensity (a.u.)
CAATTATCCGCAACGTATGGCTAGCTCAACCCTACTGTAACGGAGTCACCTAGTGCAG	3270 fluorescence intensity (a.u.)
TTCTAATTACTATTTAAGCTTATCCTAATTAACTCACATGCGGAGTCACCTAGTGCAG	3230 fluorescence intensity (a.u.)
GAGGAAGAACCTTACGCTCAAACGAAACGGAACCAGTAGGCGGAGTCACCTAGTGCAG	55100 fluorescence intensity (a.u.)
CGCTGGTGAAGTGGTGATGCGCCTAATCGTTTTCTTCGCGCGGAGTCACCTAGTGCAG	3260 fluorescence intensity (a.u.)
